The list is not random: actives were taken first. Their share in the collection is about 1.5%.
TrxR1 substrate = is turned over as a substrate by rat TrxR1 | O89049 | Potency, µM (series often up to 114 µM), for inactives: at the highest dose activity change, negative = substrate turnover | purified TrxR1 substrate turnover, NADPH consumption readout | 390,000 tested, 0.01% active; further: potency means the concentration at half of the fitted maximal effect; nearly all actives have a fitted effect of over 50% in size
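Rat TrxR1, dispensed at 90 nM, was prereduced with 400 uM NADPH (final) for 5 min at ~22 deg C, then incubated with compound 15 min before 400 uM selenite. A first-read NADPH fluorescence drop versus no-compound background flagged substrates.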
TrxR1 inh = blocks rat thioredoxin reductase 1; O89049; Potency, µM (highest dose often 114 µM), inactives show at the highest dose activity change, negative = inhibition, hits mostly inhibitors; recombinant rTrxR1, NADPH fluorescence consumption, selenite substrate; 390,000 tested, 1% active; further: potency means the concentration at half of the fitted maximal effect; nearly all actives have a fitted effect of over 65% in size
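Rat TrxR1 (90 nM in the dispensed reagent) was pre-reduced with 400 uM NADPH for 5 min at room temperature, then incubated with compound for 15 min. After 400 uM selenite was added, NADPH fluorescence (Ex 340/Em 450 nm) was followed for 8 min.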
GALK inh = blocks human galactokinase activity | AID 1868 | 270,000 tested, 0.007% active | Potency, µM (series often up to 57.5 µM), without a hit: at the top dose activity change, negative = inhibition, usual class: inhibitors | Purified GALK, Kinase-Glo residual ATP luminescence | P51570; further: potency means the concentration at half of the fitted maximal effect
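GALK at 5 nM final was combined with compound, 35 uM ATP and 100 uM galactose in HEPES pH8.0 with MgCl2 and DTT. The reaction ran one hour at room temperature before luminescent ATP detection.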
Giardia killer = Giardia lamblia killing; 340,000 tested, 0.15% active; activity change, % at 7.66 µM, hits read low; AID 540267; Giardia lamblia trophozoite viability; in the data active means activity change below about -80%; inconclusive means between about -30% and that limit;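 further: parasites exposed to compound for two days anaerobically before the ATP read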
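Luminescent ATP signal served as the viability read-out, measured 15-30 min after adding ATP detection reagent to trophozoites that had been incubated with compounds for 48 hrs at 37 deg C anaerobically at 100 cells/well.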
PI4K2A inh = blocks human PI4K2A kinase activity; Q9BTU6; purified PI4K2A, ADP-Glo luminescence, 1 h; stronger effect = lower value; activity change, negative = inhibition, % at 76.9 µM; 420,000 tested, 0.13% active; AID 1346378; in the data active means activity change below about -50%; inconclusive means mostly about -30% to -49%;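 further: -100% = wells without enzyme as full effect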
Target sequence (Q9BTU6 whole entry, looked up): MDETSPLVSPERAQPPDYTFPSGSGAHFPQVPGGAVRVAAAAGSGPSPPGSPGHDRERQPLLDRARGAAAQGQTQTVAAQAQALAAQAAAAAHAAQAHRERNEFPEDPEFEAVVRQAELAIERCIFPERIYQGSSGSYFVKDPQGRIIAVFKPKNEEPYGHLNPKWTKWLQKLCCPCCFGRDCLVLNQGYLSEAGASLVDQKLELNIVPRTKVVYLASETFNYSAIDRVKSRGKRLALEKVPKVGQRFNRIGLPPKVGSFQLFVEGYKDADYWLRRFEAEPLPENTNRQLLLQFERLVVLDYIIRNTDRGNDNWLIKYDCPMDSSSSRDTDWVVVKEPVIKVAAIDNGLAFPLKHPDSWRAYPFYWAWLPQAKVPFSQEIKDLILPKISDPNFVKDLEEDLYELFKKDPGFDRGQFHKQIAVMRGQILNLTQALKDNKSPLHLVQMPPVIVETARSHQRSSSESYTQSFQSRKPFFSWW
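PI4K2A activity was measured by ADP-Glo luminescence: enzyme (4 ug/mL stock) and phosphatidylinositol (1.2 mM stock) in Tris pH 7.5/MgCl2/EGTA/Triton X-100 buffer were reacted with ATP (300 microM stock) for one hour at ambient temperature.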
FBPA coupling cs = counter-screen for Giardia aldolase inhibitors: coupling enzyme system. 290,000 tested, 0.67% active. activity change, negative = inhibition, % at 58.2 µM, hits read low. AID 2472. coupling enzyme system counterscreen, AmpLite Red fluorescence; in the data active means activity change below about -30%
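Compounds tested against the coupling enzymes alone at 57.5 uM final; readout was AmpLite Red fluorescence (525/598 nm) after 20 min at RT.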
* = called active by the depositor; ? = inconclusive; . = no result given; ! = a repeat was not active; [ ] = dose if it differs, or a comment. Unless noted, the call rests on the fitted dose curve; in most records, active means well fitted curve in the direction sought with a large enough effect; inconclusive means small, poorly fitted or top-dose-only effect, or another doubt; inactive means no such curve, though single readings can be large; an effect the other way counts as inactive or inconclusive. Unless noted, on the % scale 0 is the no-effect control and ±100 the full control effect.

SMILES	TrxR1 substrate	TrxR1 inh	GALK inh	Giardia killer	PI4K2A inh	FBPA coupling cs
CN1[C@@H]2CC[C@H]1CC(NC(=O)n1c(=O)[nH]c3ccccc31)C2 (some centres undefined)	.	.	.	.	1.1	.
CN(C)/[N+]([O-])=N/Oc1ccc([N+](=O)[O-])cc1[N+](=O)[O-]	-11.0%	12.6µM*	.	.	.	.
O=C(NC1CCCC1)C(c1ccc(F)cc1)N(Cc1ccccc1Cl)C(=O)CCl (centres undefined)	-1.3%	31.6µM*	-0.3%	-14.1	3.1	0.4
Cc1[nH][nH]c(=O)c1C(c1c(C)[nH][nH]c1=O)c1cn(Cc2ccccc2Cl)c2ccccc12	?	?	1.8%	6.6	?	-43.0*
CCCCCCCCCCCCCCCCn1cc[n+](Cc2ccccc2)c1C	.	.	.	.	.	0.0
CCOc1ncc(F)c(=O)[nH]1	.	.	.	.	-0.5	.
O=C(Nc1cccnc1)c1ccc([N+](=O)[O-])o1	-10.4%	-29.9%	3.9%	-85.8*	3.9	-5.6
O=C(CCl)Nc1cn(-c2ccccc2)nc1-c1ccccc1	4.0%	12.6µM*	1.4%	-15.5	-0.2	1.1
CC(C)CNC(=O)C1Nc2ccc(OC(F)(F)F)cc2C2C=CCC12 (centres undefined)	-5.8%	?	.	-20.7	-3.9	.
COC(=O)CSC1=NS(=O)(=O)c2ccccc21	-1.5%	2.24µM*	-1.3%	-2.9	-1.7	1.1
CC(=O)Nc1ccc2nc(-c3ccc(Br)o3)[nH]c2c1	-2.2%	11.2µM*	-1.1%	7.0	-2.0	-11.9
O=C1Cc2ccccc2Sc2cc(OCCCN3CCCCC3)ccc21	-4.2%	2.7%	0.1%	-15.0	9.0	-16.3
COc1cc(/C=C/C(=O)c2ccccc2)cc(OC)c1OC	.	.	.	.	-1.5	.
O/C(=C\c1nc2ccccc2[nH]1)c1cccs1	4.3%	44.7µM*	0.2%	-24.0	-0.2	-14.1
CCOC(=O)c1c(N)sc(N)c1C(=O)OCC	-2.7%	-11.2%	.	-10.0	0.1	-13.9
CC1(OC(=O)C2CCCC2)C(=O)C=C2C=C(c3ccsc3)N(C3CCCC3)C=C2C1=O (centres undefined)	-4.9%	?	-1.0%	-22.4	-11.0	-31.9*!
CC(=O)/C=C/c1ccc2c(c1)S(=O)(=O)N(C1CCCC1)[C@H]2CC(C)=O	-4.5%	-5.7%	.	.	.	.
COc1cc2c(cc1OC)-c1cc3ccc4c(c3c[n+]1CC2)OCO4	-0.5%[57.1 µM]	-4.0%[57.1 µM]	.	-3.7	-21.2	-44.1*
CC(C)CC1C(C#N)=C(N)Oc2n[nH]c(-c3cccs3)c21 (centres undefined)	-4.7%	-8.5%	-0.5%	-2.8	-7.6	-3.8
N#C/C(=C/c1ccc(N2CCOCC2)o1)c1nc2ccccc2[nH]1	5.0%[57.1 µM]	-20.4%[57.1 µM]	-0.3%	-0.6	-13.0	-24.5
Cc1cc(C)n(S(=O)(=O)c2ccccc2)n1	-0.3%	18.5%	-0.3%	8.4	-0.5	0.4
CCOC(=O)C1=C(Cc2ccc(OC)cc2)C(=O)c2ccccc2C1=O	-12.1%[57.1 µM]	?	1.5%	-13.9	-0.6	-56.2*
COc1cccc(-c2nnc(SCc3cc(C)ccc3C)n2Cc2ccco2)c1	.	.	.	.	-3.8	.
CCN(CC)c1ccc(C(=O)c2ccccc2C(=O)O)c(O)c1	-19.9%	-26.7%	-2.2%	-4.0	4.4	6.2
C[C@H](NC(=O)OC(C)(C)C)C(=O)c1ccco1	2.1%	9.9%	.	.	.	.
SMILES	TrxR1 substrate	TrxR1 inh	GALK inh	Giardia killer	PI4K2A inh	FBPA coupling cs
Cc1ccccc1NCc1ccc(O)c2ncccc12	7.7%	0.631µM*	-1.7%	8.1	5.6	-4.4
CCOC(=O)C1=C(Cc2ccc(C)cc2)C(=O)c2ccccc2C1=O	.	.	0.7%	.	.	-47.0*
Cc1cc(C)n(S(=O)(=O)c2ccccc2[N+](=O)[O-])n1	1.6%	-27.1%	4.3%	-86.9*	-6.4	0.3
COc1cccc(NC(=S)N(CCc2c(C)[nH]c3ccc(C)cc23)Cc2cccs2)c1	-0.5%	-11.2%	.	-21.8	0.7	2.9
Cc1oc(-c2cccs2)nc1CS(=O)CC(=O)NCCCOC(C)C (centres undefined)	0.8%	12.6µM*	-0.1%	5.4	2.5	.
CN(C)c1ccc(C=Nc2ccc(N(C)C)cc2)cc1	0.2%[57.1 µM]	-41.5%	-0.2%	-0.7	-16.5	-29.1
O=C(NCc1ccco1)NC(=O)c1csc([N+](=O)[O-])c1	-6.3%[57.1 µM]	-5.8%[57.1 µM]	3.4%	-81.8*	-21.2	0.3
Cc1ccccc1NC(=O)CSc1nnc(-c2ccco2)c(-c2ccco2)n1	-0.2%	2.51µM*	4.1%	6.5	?	2.2
CC(C)CNC(=O)OCc1cn(Cc2cccc(Cl)c2)nn1	.	.	.	.	-3.4	.
O=C(c1ccco1)[C@@H]1[C@@H]2C(=O)N(c3ccccc3)C(=O)[C@@H]2C2c3ccccc3C=CN21 (some centres undefined)	2.9%	?	-1.5%	20.6	?	-47.3*
O=[N+]([O-])c1cccnc1N1CCN(c2ccccc2F)CC1	2.5%[57.1 µM]	2.5%[57.1 µM]	0.8%	-7.3	-0.6	-3.3
CC(C)COc1ccc(CC(=O)NO)cc1	4.7%	11.9%	.	.	.	.
CC1CCN(Cc2nc(Cl)c3c4c(sc3n2)CCC4)CC1	1.4%	31.6µM*	-1.4%	-5.2	2.9	-0.4
C=CCn1c(SCC(C)=O)nc2scc(-c3ccco3)c2c1=O	4.0%	?	-1.2%	-15.3	-24.2	-4.6
CC(C)C(C(=O)O)N1C(=O)/C(=C/C=C/c2ccco2)SC1=S (centres undefined)	?	31.6µM*	-6.4%	14.4	-29.7	-18.3
Cc1ccc(-c2cc(-c3n[nH]c(=S)o3)c3ccccc3n2)cc1	-11.0%	?	-5.4%	-5.2	8.7	0.5
O=C(Nc1cccnc1)c1ccco1	7.5%[57.1 µM]	-18.5%[2.29 µM]	2.1%	-6.1	-4.5	1.9
O=S1(=O)N=C(N/N=C/c2ccccn2)c2ccccc21	-14.7%	-23.4%	0.1%	-3.0	-7.5	-32.1*
CCOC(=O)C1=C(COC(=O)/C=C/c2ccc(C)o2)NC(=O)NC1C (centres undefined)	-10.7%	50.1µM*	.	9.7	-4.3	.
O=C(CCl)Nc1ccc(N=Nc2ccccc2)cc1	-2.3%	-19.9%	0.0%	1.0	-0.7	-2.1
COc1ccc(S(=O)(=O)N2CCCN(CC(=O)C(C)(C)C)CC2)cc1	1.4%	12.6µM*	0.2%	2.3	-2.5	0.4
Nc1[nH]c(=S)[nH]c(=O)c1N	17.6%	-0.1%	.	.	.	.
O=C(NCCF)C1Nc2ccc(OC(F)(F)F)cc2C2C=CCC12 (centres undefined)	0.8%	?	.	21.6	-2.1	.
Cc1ccc(S(=O)(=O)N2CCc3nc(COc4ccccc4)c4c(c3C2)CO[C@@H](C)C4)cc1	.	.	.	.	.	-0.3

Source: PubChem BioAssay (National Center for Advancing Translational Sciences (NCATS))
